MCF10A rereplic: induces DNA re-replication in MCF 10a normal breast cells | MCF 10A DNA re-replication, Hoechst nuclear intensity, 48 h | AID 624296 | Potency, µM (doses to about 46.1 µM), for the others: top-dose activity, positive = re-replication, most hits filed as activators | 350,000 tested, 2.9% active; also: % of control where 0% means no effect; nearly all actives have a fitted effect of over 50% in size
HT1080 IDH1KD tx: kills HT-1080 cells with IDH1 knockdown | HT-1080 IDH1 knockdown viability, ATP luminescence, 48 h | Potency, µM (titrated, usually from 46.1 µM), for inactives: at the highest dose activity, negative = toxicity, actives largely listed as cytotoxic | 360,000 tested, 2% active | AID 686971;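 also: 0% = DMSO wells and -100% = cell-free medium wells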
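After a 2 h attachment period, IDH1KD HT-1080 cells took pin-transferred compound for 48 h at 37 °C; ATP-based luminescence after 10 min room-temperature reagent incubation reported viability.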
HT1080-NT tox: kills 2HG-producing HT-1080-NT fibrosarcoma cells | HT-1080-NT fibrosarcoma viability, CellTiter-Glo ATP luminescence, 48 h | Potency, µM (top dose mostly 46.1 µM), for the others: at the top dose activity, negative = less viability, actives largely listed as cytotoxic | 360,000 tested, 1.6% active;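 also: NT is the 2HG producing partner of a matched IDH1 knockdown line; 0% = DMSO-treated cells and -100% = media-only wells without cells; nearly all actives have a fitted effect of over 55% in size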
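Viability of the 2HG-overproducing fibrosarcoma line after 48 hours of compound exposure at 37 degrees C was determined by luminescence with CellTiter-Glo, and concentration-effect curves were then fitted and categorized.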
KB-V1 cytotox: KB-V1 MDR subline cytotoxicity. Potency, µM (top dose mostly 46.1 µM), most hits filed as cytotoxic. 400,000 tested, 3.4% active. KB-V1 MDR cells viability, CellTiter-Glo, 72 h; also: % is scaled to controls: 0 for no effect and ±100 for the full control effect; nearly all actives have a fitted effect of over 60% in size
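Potencies derive from concentration-effect curves fitted to normalized luminescence (CellTiter-Glo) of KB-V1 cells treated for 72 h at 37 degrees C in phenol-red-free DMEM containing 10% FBS.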
SW480 rereplic: DNA re-replication induction in SW480 cells; SW480 DNA re-replication, Hoechst DNA content imaging, 48 h; Potency, µM (highest dose often 46.1 µM), for inactives: at the highest dose re-replication activation, usual class: activators; 340,000 tested, 1.8% active; AID 624297; also: % of control where 0% means no effect; nearly all actives have a fitted effect of over 55% in size
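Compounds, transferred as 23 nL by pin tool, were incubated with cells for 48 hr; DNA content per nucleus was then quantified by Hoechst staining and fluorescence plate imaging.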
KB-3-1 cytotox: kills parental KB-3-1 adenocarcinoma cells. KB-3-1 viability, CellTiter-Glo ATP luminescence, 72 h. Potency, µM (doses to about 46.1 µM), most hits filed as cytotoxic. 400,000 tested, 1.4% active; also: % is scaled to controls: 0 for no effect and ±100 for the full control effect; nearly all actives have a fitted effect of over 60% in size
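Viability of parental KB-3-1 cells, measured by CellTiter-Glo luminescence, followed a 72 h incubation at 37 °C with pinned compounds in phenol-red-free DMEM containing 10% FBS.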
* = called active by the depositor; ! = not confirmed by another sample; [ ] = another dose, or the depositor's remark. This is a sample that favours compounds with a hit; in the whole collection about 8% have one here. Calls follow the shape of the dose curve; as a rule, active = well fitted curve in the direction sought with a large enough effect; inconclusive = small, poorly fitted or top-dose-only effect, or another doubt; inactive = no such curve, though single readings can be large; an effect the other way counts as inactive or inconclusive. Potency is read from the fitted curve at half-maximal effect.

Results for CC(C)CCn1cnc2c(sc3nc4c(cc32)CSC(C)(C)C4)c1=O ?
MCF10A rereplic: inconclusive; HT1080 IDH1KD tx: 3.0%; HT1080-NT tox: 9.0%; KB-V1 cytotox: inconclusive; SW480 rereplic: -6.4%; KB-3-1 cytotox: inactive

How did CCc1ccc(NC(=O)c2ccc(S(=O)(=O)NCc3cccnc3)cc2)cc1 do in these assays?
MCF10A rereplic: inconclusive; HT1080 IDH1KD tx: 1.1%; HT1080-NT tox: -15.9%; KB-V1 cytotox: inactive; SW480 rereplic: 10.7%; KB-3-1 cytotox: inactive

What do the screens show for `Cn1c(=O)c2c(nc(Cl)n2CCOc2ccccc2)n(C)c1=O`?
MCF10A rereplic: 4.4%; HT1080 IDH1KD tx: 6.4%; HT1080-NT tox: 10.5%; KB-V1 cytotox: inactive; SW480 rereplic: 9.2µM*; KB-3-1 cytotox: inactive

How did N/C(=N\c1nc2ccccc2o1)NC(=O)c1ccccc1NC(=O)c1ccccc1 do in these assays?
MCF10A rereplic: inconclusive; HT1080 IDH1KD tx: inconclusive; HT1080-NT tox: inconclusive; KB-V1 cytotox: inactive; SW480 rereplic: 3.7%; KB-3-1 cytotox: inactive

Results for CC(=O)c1ccc(Nc2nc(C(N)Cc3ccc(Cl)cc3)cs2)cc1 (centres undefined) ?
HT1080 IDH1KD tx: inconclusive; HT1080-NT tox: 23.1µM*; KB-V1 cytotox: inactive; KB-3-1 cytotox: inconclusive

Results for O=[N+]([O-])c1cc(-c2nc(-c3ccccc3)no2)ccc1NC1CCCCC1 ?
KB-V1 cytotox: inconclusive; KB-3-1 cytotox: inactive

What do the screens show for `COc1ccccc1CCC(=O)Nc1ncc(C)s1`?
MCF10A rereplic: inconclusive; HT1080 IDH1KD tx: -1.7%; HT1080-NT tox: -15.5%; KB-V1 cytotox: 23.1µM*; SW480 rereplic: inconclusive; KB-3-1 cytotox: inconclusive

How did CC(=O)COc1cccc2ccc(/C=C/c3ccc(Br)s3)nc12 do in these assays?
MCF10A rereplic: 18.4µM*; HT1080 IDH1KD tx: -4.0%; HT1080-NT tox: -17.4%; KB-V1 cytotox: inactive; SW480 rereplic: 10.8%; KB-3-1 cytotox: inactive

What do the screens show for `Cc1cccc(S(=O)(=O)c2c(N)n(/N=C/c3ccccc3)c3nc4ccccc4nc23)c1`?
MCF10A rereplic: 16.2%; HT1080 IDH1KD tx: 2.3%; HT1080-NT tox: 20.5%; KB-V1 cytotox: inactive; SW480 rereplic: 12.0%; KB-3-1 cytotox: inactive

How did COc1cc(/C=C/c2cccc[n+]2C)ccc1OCC(=O)Nc1cccc(Cl)c1 do in these assays?
MCF10A rereplic: -19.7%; HT1080 IDH1KD tx: -7.3%; HT1080-NT tox: -1.7%; KB-V1 cytotox: inconclusive; SW480 rereplic: -25.8%; KB-3-1 cytotox: inconclusive

Results for Cc1cccc(N(CC(=O)Nc2ccccc2F)S(C)(=O)=O)c1 ?
MCF10A rereplic: 17.3%; HT1080 IDH1KD tx: -1.3%; HT1080-NT tox: 7.7%; KB-V1 cytotox: 23.1µM*; SW480 rereplic: -0.6%; KB-3-1 cytotox: inactive

Results for CCCCN1C(C(=O)c2ccccc2)=C(OC(=O)CC)c2ccccc2S1(=O)=O ?
KB-V1 cytotox: inactive; KB-3-1 cytotox: 14.6µM*

How did O=C(Nc1nnc(-c2ccc(Cl)cc2)o1)C1=COCCO1 do in these assays?
MCF10A rereplic: 28.2%; HT1080 IDH1KD tx: -1.2%; HT1080-NT tox: -0.5%; KB-V1 cytotox: 8.2µM*; SW480 rereplic: -6.1%; KB-3-1 cytotox: inactive

What do the screens show for `Cc1nc2ccn(Cc3cccnc3)c(=O)c2cc1C(=O)N1CCN(c2ccccc2)CC1`?
KB-V1 cytotox: inactive; KB-3-1 cytotox: inactive

How did COC(=O)c1ccccc1NC(=O)CSc1nc2ccccc2c(=O)[nH]1 do in these assays?
MCF10A rereplic: 4.3%; HT1080 IDH1KD tx: -18.4%; HT1080-NT tox: -4.7%; KB-V1 cytotox: inactive; SW480 rereplic: -8.8%; KB-3-1 cytotox: inactive

What do the screens show for `CCCOc1ccc(F)cc1-c1cc(C(=O)Nc2ccc(OC)c(OC)c2)[nH]n1`?
HT1080 IDH1KD tx: inconclusive; HT1080-NT tox: inconclusive; KB-V1 cytotox: 20.6µM*; KB-3-1 cytotox: inconclusive

What do the screens show for `Cc1ccc(Cl)cc1N1CCN(C(=O)c2ccc3c(c2)CCN3S(=O)(=O)c2ccccc2)CC1`?
KB-V1 cytotox: inactive; KB-3-1 cytotox: inactive

How did O=S(=O)(c1ccccc1)c1nnn2c1nc(NCc1ccccc1)c1cc(Cl)ccc12 do in these assays?
KB-V1 cytotox: inactive; KB-3-1 cytotox: inactive

What do the screens show for `CCCn1c(=O)c(C(=O)Nc2cccc(C)n2)c(O)c2ccccc21`?
MCF10A rereplic: 12.5%; HT1080 IDH1KD tx: -1.8%; HT1080-NT tox: 2.2%; KB-V1 cytotox: inconclusive; SW480 rereplic: -0.8%; KB-3-1 cytotox: inactive

How did Cc1ccc(-c2cn3c4c(=O)n(C)c(=O)n(C)c4nc3n2-c2cccc(Cl)c2)cc1 do in these assays?
KB-V1 cytotox: inconclusive; KB-3-1 cytotox: inactive

How did COc1ccc(NC(=O)C2=C(C)Nc3ncnn3C2c2ccc(O)cc2)cc1 (centres undefined) do in these assays?
KB-V1 cytotox: inconclusive; KB-3-1 cytotox: inactive

How did COc1ccc(N(C(=O)c2ccc(OC)c(OC)c2)S(=O)(=O)c2ccc(Cl)cc2)cc1 do in these assays?
KB-V1 cytotox: inactive; KB-3-1 cytotox: inactive

Results for COc1cc(N=c2ssnc2Cl)c(OC)cc1Cl ?
MCF10A rereplic: 20.6µM*!; HT1080 IDH1KD tx: -0.9%; HT1080-NT tox: inconclusive; KB-V1 cytotox: inactive; SW480 rereplic: inconclusive; KB-3-1 cytotox: inactive

Results for C=C1C[C@H]2[C@@H]3C=C(C)C4=CC(=O)CC[C@]4(C)[C@H]3CC[C@]2(C)[C@@]1(OC(C)=O)C(C)=O ?
MCF10A rereplic: 9.1%; HT1080 IDH1KD tx: -4.2%; HT1080-NT tox: 1.6%; KB-V1 cytotox: inconclusive; SW480 rereplic: -9.9%; KB-3-1 cytotox: inactive

What do the screens show for `O=[N+]([O-])c1ccc(S(=O)(=O)c2cccc(C(F)(F)F)c2)nc1`?
MCF10A rereplic: 5.17µM*; HT1080 IDH1KD tx: 7.31µM*; HT1080-NT tox: 10.3µM*; KB-V1 cytotox: inconclusive; SW480 rereplic: 4.11µM*; KB-3-1 cytotox: inconclusive

How did COc1cc(/C=N/NC(=O)c2cc(-c3ccccc3)nc3ccccc23)ccc1O do in these assays?
MCF10A rereplic: 15.9%; HT1080 IDH1KD tx: inconclusive; HT1080-NT tox: -25.0%; KB-V1 cytotox: inactive; SW480 rereplic: 0.4%; KB-3-1 cytotox: inactive

How did O=C1c2ccccc2C(=O)c2[nH]cnc21 do in these assays?
MCF10A rereplic: -1.9%; HT1080 IDH1KD tx: -26.3%; HT1080-NT tox: inconclusive; KB-V1 cytotox: inactive; SW480 rereplic: 3.0%; KB-3-1 cytotox: inactive

Screening results deposited in PubChem by National Center for Advancing Translational Sciences (NCATS).
